Data reported in the supplement of paper PMC11732987, “Enantioselective OTUD7B fragment discovery through chemoproteomics screening and high-throughput optimisation” (Communications Chemistry, 2025).

Tests used:
Test in all cases: log2 ratio of Biotin-Ahx-Ub-VS probe labelling (fragment/DMSO); higher = less target engagement (more negative = stronger competition), active = hit call of the paper (q ≤ 0.05, log2 ratio ≤ -1)
Conditions in all cases: compound concentration: 200 uM; treatment time: 3 h
[1] = target: T1, USP19 (UniProt O94966)
T1 sequence (whole entry): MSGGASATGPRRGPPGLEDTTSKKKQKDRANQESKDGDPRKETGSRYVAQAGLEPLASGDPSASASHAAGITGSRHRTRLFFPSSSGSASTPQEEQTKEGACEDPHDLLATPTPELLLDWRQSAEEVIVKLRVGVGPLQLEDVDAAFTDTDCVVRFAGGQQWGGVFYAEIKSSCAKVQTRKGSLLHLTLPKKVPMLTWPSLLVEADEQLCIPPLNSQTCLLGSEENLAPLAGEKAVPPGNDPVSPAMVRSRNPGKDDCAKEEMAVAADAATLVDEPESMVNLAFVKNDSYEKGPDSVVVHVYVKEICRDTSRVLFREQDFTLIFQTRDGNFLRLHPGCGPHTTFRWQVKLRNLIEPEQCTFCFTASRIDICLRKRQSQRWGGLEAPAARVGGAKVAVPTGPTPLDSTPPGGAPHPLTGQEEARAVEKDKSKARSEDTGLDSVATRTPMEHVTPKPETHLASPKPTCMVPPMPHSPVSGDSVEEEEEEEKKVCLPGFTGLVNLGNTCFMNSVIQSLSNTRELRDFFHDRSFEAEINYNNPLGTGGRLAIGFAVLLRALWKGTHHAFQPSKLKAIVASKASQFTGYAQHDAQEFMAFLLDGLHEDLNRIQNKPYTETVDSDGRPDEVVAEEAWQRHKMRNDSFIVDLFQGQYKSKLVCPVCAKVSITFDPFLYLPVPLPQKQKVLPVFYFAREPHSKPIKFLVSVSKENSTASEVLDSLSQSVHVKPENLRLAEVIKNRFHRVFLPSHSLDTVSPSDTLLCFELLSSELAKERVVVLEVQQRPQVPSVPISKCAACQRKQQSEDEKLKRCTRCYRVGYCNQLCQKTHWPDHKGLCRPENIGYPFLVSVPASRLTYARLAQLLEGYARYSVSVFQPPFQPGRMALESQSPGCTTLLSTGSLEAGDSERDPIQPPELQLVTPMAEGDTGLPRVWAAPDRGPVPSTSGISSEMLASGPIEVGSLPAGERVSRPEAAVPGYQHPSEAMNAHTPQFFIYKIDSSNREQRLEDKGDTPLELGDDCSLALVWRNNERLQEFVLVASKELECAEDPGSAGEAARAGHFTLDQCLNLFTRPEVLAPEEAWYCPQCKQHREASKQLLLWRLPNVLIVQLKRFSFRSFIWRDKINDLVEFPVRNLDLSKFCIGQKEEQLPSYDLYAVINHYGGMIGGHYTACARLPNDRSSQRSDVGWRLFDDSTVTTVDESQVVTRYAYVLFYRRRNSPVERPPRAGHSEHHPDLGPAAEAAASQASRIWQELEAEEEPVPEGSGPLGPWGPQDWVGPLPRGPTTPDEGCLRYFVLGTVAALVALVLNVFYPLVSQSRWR
Outline: (§1)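 Labelled DUBs were enriched with NeutrAvidin, digested with LysC and trypsin, and run by diaPASEF LC-MS/MS. The labelling used Biotin-Ahx-Ub-VS at 0.5 µM final for 1 h on HEK293T lysate (495 µg per sample) previously treated in triplicate with fragment at 200 µM or vehicle for 3 h. Values are average log2 fragment/vehicle ratios by unpaired t-test on global-median-normalised Spectronaut quantities of proteins with ≥2 unique peptides.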

[2] = target: T2, USP22 (UniProt Q9UPT9)
T2 sequence (whole entry): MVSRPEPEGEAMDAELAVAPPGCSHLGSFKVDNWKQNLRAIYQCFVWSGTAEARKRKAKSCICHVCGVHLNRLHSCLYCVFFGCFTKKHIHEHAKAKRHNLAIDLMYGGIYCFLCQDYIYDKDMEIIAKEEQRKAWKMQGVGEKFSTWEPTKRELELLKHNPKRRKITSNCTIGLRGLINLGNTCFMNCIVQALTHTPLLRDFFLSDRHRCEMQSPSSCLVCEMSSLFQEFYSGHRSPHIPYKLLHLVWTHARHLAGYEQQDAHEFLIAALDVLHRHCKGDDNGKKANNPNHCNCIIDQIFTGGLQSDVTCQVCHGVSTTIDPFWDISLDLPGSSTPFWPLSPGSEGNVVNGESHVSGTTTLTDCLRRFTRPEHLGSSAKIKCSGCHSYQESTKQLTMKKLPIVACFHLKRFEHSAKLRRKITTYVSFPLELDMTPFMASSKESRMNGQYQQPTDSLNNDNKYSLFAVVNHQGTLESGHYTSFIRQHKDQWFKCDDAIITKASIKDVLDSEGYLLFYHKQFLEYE
Outline: as §1

[3] = target: USP24 (UniProt Q9UPU5)
Chain of USP24 (Q9UPU5 whole entry): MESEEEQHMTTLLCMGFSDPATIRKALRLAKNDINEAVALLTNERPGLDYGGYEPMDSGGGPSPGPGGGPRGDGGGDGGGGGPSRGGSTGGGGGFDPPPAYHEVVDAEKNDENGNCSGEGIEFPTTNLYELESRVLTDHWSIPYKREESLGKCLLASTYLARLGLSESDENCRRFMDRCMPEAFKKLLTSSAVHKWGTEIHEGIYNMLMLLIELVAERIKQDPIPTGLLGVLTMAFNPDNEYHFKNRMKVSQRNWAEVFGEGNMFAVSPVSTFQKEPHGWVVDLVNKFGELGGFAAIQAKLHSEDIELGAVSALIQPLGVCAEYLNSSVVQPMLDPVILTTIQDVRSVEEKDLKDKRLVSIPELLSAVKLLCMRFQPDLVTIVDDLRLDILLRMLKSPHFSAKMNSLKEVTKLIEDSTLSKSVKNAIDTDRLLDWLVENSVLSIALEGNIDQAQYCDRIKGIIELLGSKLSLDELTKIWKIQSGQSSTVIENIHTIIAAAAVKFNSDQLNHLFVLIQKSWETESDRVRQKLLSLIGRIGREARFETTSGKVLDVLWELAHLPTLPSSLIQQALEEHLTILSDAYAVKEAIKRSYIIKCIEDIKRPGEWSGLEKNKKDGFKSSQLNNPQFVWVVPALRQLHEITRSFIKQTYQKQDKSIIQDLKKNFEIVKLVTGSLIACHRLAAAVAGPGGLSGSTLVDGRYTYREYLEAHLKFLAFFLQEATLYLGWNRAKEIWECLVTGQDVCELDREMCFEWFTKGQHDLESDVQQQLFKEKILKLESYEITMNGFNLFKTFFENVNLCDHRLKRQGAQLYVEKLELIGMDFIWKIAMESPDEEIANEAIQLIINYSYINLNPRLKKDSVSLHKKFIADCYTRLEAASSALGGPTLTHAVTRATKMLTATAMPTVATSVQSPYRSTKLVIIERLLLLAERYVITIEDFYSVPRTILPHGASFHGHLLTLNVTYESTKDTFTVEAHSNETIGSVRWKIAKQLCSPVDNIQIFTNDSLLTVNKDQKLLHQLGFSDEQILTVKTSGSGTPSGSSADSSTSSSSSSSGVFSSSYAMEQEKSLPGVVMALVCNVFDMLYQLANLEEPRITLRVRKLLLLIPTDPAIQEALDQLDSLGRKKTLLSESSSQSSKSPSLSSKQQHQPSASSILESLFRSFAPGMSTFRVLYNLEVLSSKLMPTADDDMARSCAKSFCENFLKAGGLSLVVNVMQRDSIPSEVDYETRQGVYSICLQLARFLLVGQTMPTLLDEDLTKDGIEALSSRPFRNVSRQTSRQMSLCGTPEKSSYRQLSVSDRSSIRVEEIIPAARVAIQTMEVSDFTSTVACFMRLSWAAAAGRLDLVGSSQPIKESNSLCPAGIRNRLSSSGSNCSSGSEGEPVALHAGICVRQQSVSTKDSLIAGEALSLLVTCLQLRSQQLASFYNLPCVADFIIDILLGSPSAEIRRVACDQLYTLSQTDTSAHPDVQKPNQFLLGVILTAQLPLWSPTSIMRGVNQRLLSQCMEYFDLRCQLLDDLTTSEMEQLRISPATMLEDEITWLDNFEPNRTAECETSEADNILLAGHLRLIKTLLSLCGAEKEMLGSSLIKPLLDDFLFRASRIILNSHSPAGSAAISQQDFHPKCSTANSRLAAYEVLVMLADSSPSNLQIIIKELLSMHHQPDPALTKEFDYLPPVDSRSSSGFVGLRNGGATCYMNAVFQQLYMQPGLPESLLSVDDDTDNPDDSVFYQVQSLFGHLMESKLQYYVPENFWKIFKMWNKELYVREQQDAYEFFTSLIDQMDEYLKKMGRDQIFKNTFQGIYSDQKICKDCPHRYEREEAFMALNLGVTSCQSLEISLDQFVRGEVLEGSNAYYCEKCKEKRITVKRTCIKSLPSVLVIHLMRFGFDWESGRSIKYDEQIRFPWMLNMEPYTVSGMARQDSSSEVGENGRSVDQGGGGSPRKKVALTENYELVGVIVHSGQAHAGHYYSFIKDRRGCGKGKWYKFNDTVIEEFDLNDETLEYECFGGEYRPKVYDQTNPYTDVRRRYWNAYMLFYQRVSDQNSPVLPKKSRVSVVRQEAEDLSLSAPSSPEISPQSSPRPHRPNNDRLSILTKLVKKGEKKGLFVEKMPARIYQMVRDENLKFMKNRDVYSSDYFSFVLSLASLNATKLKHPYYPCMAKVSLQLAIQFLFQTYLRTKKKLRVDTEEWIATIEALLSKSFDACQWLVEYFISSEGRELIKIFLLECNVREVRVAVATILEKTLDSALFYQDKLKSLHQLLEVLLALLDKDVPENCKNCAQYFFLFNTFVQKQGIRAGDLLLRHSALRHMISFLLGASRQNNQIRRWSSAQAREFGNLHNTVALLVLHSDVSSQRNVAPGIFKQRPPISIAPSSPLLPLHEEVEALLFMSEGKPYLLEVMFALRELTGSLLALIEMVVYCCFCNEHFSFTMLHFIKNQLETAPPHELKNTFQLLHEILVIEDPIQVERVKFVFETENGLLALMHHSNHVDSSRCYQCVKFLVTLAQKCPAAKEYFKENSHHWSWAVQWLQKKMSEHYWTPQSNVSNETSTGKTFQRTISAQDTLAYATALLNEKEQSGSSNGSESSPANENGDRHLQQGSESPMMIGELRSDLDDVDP
Outline: as §1

[4] = target: T3, USP25 (UniProt Q9UHP3)
T3 sequence (whole entry): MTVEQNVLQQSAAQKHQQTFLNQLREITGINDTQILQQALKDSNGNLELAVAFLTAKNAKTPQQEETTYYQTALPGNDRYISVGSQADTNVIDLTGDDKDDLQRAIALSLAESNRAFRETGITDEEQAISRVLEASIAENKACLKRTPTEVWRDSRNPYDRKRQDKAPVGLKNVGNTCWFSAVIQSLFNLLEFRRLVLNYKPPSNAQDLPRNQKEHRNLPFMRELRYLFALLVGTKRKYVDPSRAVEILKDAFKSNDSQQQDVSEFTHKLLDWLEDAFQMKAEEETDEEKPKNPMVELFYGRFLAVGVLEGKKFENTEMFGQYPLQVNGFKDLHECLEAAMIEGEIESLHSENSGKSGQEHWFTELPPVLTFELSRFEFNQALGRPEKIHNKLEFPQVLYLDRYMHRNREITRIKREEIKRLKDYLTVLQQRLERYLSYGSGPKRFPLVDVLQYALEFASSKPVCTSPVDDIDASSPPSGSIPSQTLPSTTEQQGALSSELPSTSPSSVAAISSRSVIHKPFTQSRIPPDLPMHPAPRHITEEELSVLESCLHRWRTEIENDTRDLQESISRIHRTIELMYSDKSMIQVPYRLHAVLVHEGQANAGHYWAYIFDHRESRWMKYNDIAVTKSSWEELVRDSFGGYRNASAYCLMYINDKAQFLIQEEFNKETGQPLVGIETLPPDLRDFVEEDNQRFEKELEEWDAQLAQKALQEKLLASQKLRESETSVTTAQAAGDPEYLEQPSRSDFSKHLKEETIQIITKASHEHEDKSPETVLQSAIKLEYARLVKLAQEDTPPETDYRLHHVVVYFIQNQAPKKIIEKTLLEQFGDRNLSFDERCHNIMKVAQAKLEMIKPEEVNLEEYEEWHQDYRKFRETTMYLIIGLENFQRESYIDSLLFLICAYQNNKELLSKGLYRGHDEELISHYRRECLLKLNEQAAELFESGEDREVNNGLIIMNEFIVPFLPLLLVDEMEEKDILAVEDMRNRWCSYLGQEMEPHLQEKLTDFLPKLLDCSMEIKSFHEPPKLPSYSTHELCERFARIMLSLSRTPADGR
Outline: as §1

[5] = target: T4, USP28 (UniProt Q96RU2)
T4 sequence (whole entry): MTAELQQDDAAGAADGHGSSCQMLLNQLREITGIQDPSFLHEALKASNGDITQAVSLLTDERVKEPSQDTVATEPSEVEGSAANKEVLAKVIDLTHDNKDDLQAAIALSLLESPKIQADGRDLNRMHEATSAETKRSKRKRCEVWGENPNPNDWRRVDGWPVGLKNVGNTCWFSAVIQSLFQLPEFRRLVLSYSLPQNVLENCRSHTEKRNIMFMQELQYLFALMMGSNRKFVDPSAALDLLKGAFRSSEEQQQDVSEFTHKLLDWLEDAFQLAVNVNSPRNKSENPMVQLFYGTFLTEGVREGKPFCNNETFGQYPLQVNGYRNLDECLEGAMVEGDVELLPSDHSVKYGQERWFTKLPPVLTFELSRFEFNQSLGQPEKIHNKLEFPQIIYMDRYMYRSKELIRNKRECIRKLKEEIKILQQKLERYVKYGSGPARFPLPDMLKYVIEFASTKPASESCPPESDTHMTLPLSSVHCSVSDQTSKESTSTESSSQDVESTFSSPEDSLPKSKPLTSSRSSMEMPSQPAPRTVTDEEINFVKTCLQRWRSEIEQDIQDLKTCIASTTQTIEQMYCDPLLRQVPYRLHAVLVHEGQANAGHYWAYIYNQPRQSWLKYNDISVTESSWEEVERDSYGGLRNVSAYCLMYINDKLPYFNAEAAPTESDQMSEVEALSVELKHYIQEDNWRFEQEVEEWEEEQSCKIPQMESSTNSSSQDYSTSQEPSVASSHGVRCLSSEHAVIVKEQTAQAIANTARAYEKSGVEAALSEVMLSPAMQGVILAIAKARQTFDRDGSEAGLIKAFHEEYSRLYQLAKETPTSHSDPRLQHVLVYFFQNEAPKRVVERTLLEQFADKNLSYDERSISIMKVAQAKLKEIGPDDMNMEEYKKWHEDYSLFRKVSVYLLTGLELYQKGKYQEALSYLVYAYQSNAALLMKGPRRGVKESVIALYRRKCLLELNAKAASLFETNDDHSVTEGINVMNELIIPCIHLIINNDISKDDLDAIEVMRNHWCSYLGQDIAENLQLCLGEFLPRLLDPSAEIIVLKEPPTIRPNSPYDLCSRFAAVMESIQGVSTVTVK
Outline: as §1

Measured: log2 ratio of Biotin-Ahx-Ub-VS probe labelling

O=C(CCl)NC1CCC(C(F)(F)F)CC1 (stereo not given)
inactive: [1] -0.155 | [2] 0.067 | [3] -0.771 | [4] -0.322 | [5] -0.705
